The values below come from PubChem BioAssay AID485341 (National Center for Advancing Translational Sciences (NCATS), 2010).

The structures appear in SMILES notation. Screen size: about 330,000 compounds; about 1,700 (0.52%) were called active. Calls come from the whole dose curve; as a rule, active = well fitted inhibition curve with a large enough effect; inconclusive = small, poorly fitted or top-dose-only effect; inactive = no such curve, though single readings can be large or run the other way. Shown is part of a subset that was picked to be rich in actives. Entries that show only a call come without a potency.
Potency is the fitted concentration of half-maximal effect.

The target in the assay is Beta-lactamase (Escherichia coli (strain K12)) (UniProt P00811). The experiment in a line: qHTS Inhibitors of AmpC Beta-Lactamase (assay without detergent). Note: nearly all actives have a fitted effect of over 20% in size. As to conditions: AmpC nitrocefin hydrolysis, absorbance 480 nm, 0.0001% Triton; series mostly up to 57.1 µM. The gist of the method: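 20 mM phosphate pH 7.0 + 0.01% (detergent screen) or 0.0001% Triton X-100; 5.3 nM AmpC reagent; cpd preinc 15 min RT; nitrocefin (800 uM stock) to start; A480 q20 s × 4 min; Activity was normalised to no-enzyme and no-compound control wells.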
Chain of Beta-lactamase (Escherichia coli (strain K12)) (P00811 whole entry, looked up): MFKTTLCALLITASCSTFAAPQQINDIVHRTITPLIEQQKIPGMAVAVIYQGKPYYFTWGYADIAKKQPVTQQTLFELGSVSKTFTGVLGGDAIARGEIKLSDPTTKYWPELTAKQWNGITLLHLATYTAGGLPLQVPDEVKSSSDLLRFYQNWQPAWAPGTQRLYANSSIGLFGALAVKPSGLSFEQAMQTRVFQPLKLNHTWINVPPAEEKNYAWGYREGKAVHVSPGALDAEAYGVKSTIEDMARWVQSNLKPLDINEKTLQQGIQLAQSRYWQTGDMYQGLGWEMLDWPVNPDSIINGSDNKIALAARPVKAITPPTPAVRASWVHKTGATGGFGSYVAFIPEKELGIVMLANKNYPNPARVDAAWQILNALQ
In general terms: Quantitative high-throughput screening tests each substance at several concentrations.
Take `O=C(O)CCCN1C(=O)c2ccccc2Sc2ncccc21`: the Potency result is “inactive”.

On to `Cc1ccc(CNC(=O)CCNS(=O)(=O)c2cccc3nonc23)cc1`, for which the Potency result is “inactive”.

In the case of `COc1ccc(NC(=O)c2ccc(C#CC(C)(C)O)cc2)cc1`, the Potency result was “inactive”.

Regarding `COc1ccccc1C(CNC(=O)c1cccc(S(=O)(=O)Nc2ccc(F)cc2)c1)N(C)C` (configuration not stated), the Potency entry is “inactive”.

As for `Cc1ccc(Sc2cc(N3CCOCC3)nc(-c3ccccc3)n2)cc1`, the Potency entry was “inactive”.

Regarding `O=C(CSc1nnc(-c2ccncc2)n1C1CCCCC1)Nc1ccccc1`, the Potency entry was “inactive”.

For `COc1ccc2[nH]c(C)c(CCN(Cc3cccs3)C(=S)Nc3ccccc3OC)c2c1`, the Potency was 0.501 µM (active).

Consider `Cc1ccc(N(CC(=O)Nc2cc(C)cc(C)c2)S(=O)(=O)c2cccc3nonc23)cc1`, for which the Potency is 15.8 µM (active).

For `Cn1c(=NC(=O)c2ccc3c(c2)OCCO3)sc2cc(S(C)(=O)=O)ccc21`, the Potency result is “inactive”.

As to `CCOC(=O)C1CCCN(C(=O)CSc2nnc3nc(C)cc(C)n23)C1` (configuration not stated), the Potency entry was “inactive”.

For `Nc1cc(N)nc(SCC(=O)Nc2cccc(S(=O)(=O)N3CCCCC3)c2)n1`, the Potency is 25.1 µM (active).

Consider `O=S(=O)(c1ccc(Cl)s1)N1CCC2(CC1)OCCO2`, for which the Potency result was “inactive”.

Turning to `O=C(c1ccc(Cl)nc1)N1CCN(S(=O)(=O)c2ccc3c(c2)OCCO3)CC1`, the Potency result is “inactive”.

In the case of `COc1cccc(Nc2nnc(SCC(=O)N3CC(=O)Nc4ccccc43)s2)c1`, the Potency result was “inactive”.

Consider `O=C(c1cccnc1)N(c1cc2sc(=O)oc2c2ccccc12)S(=O)(=O)c1ccccc1`, for which the Potency result was “inactive”.

In the case of `N#CCC(=O)N/N=C/c1cn(Cc2ccc3ccccc3c2)c2ccccc12`, the Potency entry was “inactive”.

In the case of `COc1cccc(/C=N/NC(=O)CNC(=O)c2ccc(S(=O)(=O)N3CCOCC3)cc2)c1OC`, the Potency entry is “inactive”.

In the case of `O=C1OC(OC(=O)c2ccccc2Br)C(N2CCOCC2)=C1Cl` (configuration not stated), the Potency was 4.47 µM (active).

Take `CC(=O)NCc1ccc(-c2csc(NC(=O)CCCc3nc4ccccc4c(=O)[nH]3)n2)cc1`: the Potency result is “inactive”.

In the case of `Cc1cc2ccccc2n1CCNC(=O)COc1ccc2ccccc2c1`, the Potency was 10 µM (active).

For `CN(C)Cc1c(O)ccc2c(=O)c(-c3ccccc3Cl)coc12`, the Potency result was “inactive”.

Consider `Cn1cc(C(=O)NCc2ccccc2F)cn1`, for which the Potency result is “inactive”.

Consider `COCCn1c(CN2CCC(Cc3ccccc3)CC2)nc2c1c(=O)n(C)c(=O)n2C`, for which the Potency result was “inactive”.

In the case of `CCCCn1c(SCC(=O)N2CCCC2=O)nc2cc(S(N)(=O)=O)ccc21`, the Potency result was “inactive”.

Turning to `CC(C)CC(=O)N1CCN(Cc2cccc(Cl)c2)CC1`, the Potency entry was “inactive”.

As to `O=C(Cn1nc(Cc2cccnc2)c2ccccc2c1=O)NCC1CCCO1` (configuration not stated), the Potency is 0.501 µM (active).

On to `CNC(=S)N/N=C/c1cn(Cc2ccc(C)cc2)c2ccccc12`, for which the Potency entry is “inactive”.

With `O=S(=O)(Nc1cccc(-c2ccc(N3CCOCC3)nn2)c1)c1ccc(Cl)c(Cl)c1`, the Potency entry is “inactive”.

Turning to `Cc1ccccc1-c1nc(CS(=O)(=O)CC(=O)NC(C)c2ccccc2)c(C)o1` (configuration not stated), the Potency result was “inactive”.

In the case of `Cc1c(Cl)cnc(NC(=O)COC(=O)c2ccc(S(=O)(=O)NCc3ccco3)cc2)c1Cl`, the Potency entry is “inactive”.

`CCSc1nc2sc3c(c2c(=O)[nH]1)CC(C)(C)OC3`: the Potency result is “inactive”.

For `COC(=O)c1ccc(CSc2nnc(NC(C)C)s2)cc1`, the Potency result is “inactive”.

As for `Cc1csc2ncc(C(=O)N(Cc3ccccc3)c3ccccn3)c(=O)n12`, the Potency was 5.62 µM (active).

Take `Cc1ccc(C(=O)NNc2ncnc3ccccc23)cc1`: the Potency result was “inactive”.

In the case of `O=C(NCc1ccc(Cl)cc1)C(=O)NCC1CCCN1S(=O)(=O)c1cccs1` (configuration not stated), the Potency is 35.5 µM (active).

Regarding `COC(=O)CCC(=O)N1CCCC(CO)(Cc2ccccc2)C1` (configuration not stated), the Potency entry was “inactive”.

As to `N#CCC(=O)Nc1ccc(C(=O)OCC(=O)Nc2sc3c(c2C#N)CCCC3)cc1`, the Potency is 14.1 µM (active).

Take `COC(=O)C1(C)NC(c2ccc(F)cc2)C2C(=O)N(c3ccccc3)C(=O)C21` (configuration not stated): the Potency result was “inactive”.

On to `Cc1ccc(C(=O)N/C(=C\c2ccco2)C(=O)NC2CCS(=O)(=O)C2)cc1` (configuration not stated), for which the Potency result is “inactive”.

As to `COCCN(CCOC)S(=O)(=O)c1ccc(/C(O)=C(\C#N)c2nc3ccccc3[nH]2)cc1`, the Potency result is “inactive”.

For `COc1ccc(C(=O)O)cc1S(=O)(=O)NCc1cccnc1`, the Potency entry was “inactive”.

`COc1ccc(C)cc1Nc1nc(C)nc2c1oc1ccccc12`: the Potency entry is “inactive”.

On to `CC(=O)N1C(=O)/C(=C2\SC(=S)N(NC(=O)c3ccc(O)cc3)C2=O)c2ccccc21`, for which the Potency was 20 µM (active).

For the compound `O=C1CCN(Cc2ccc([N+](=O)[O-])cc2)CCN1[C@H](CO)Cc1ccccc1`, the Potency result was “inactive”.

As to `CCN(CC)S(=O)(=O)c1ccc2nc(COC(=O)c3n[nH]c4ccccc34)[nH]c2c1`, the Potency was 22.4 µM (active).

As to `CCC(=O)N(Cc1ccccc1)c1ccccn1`, the Potency result is “inactive”.

Take `COc1cc2c(-c3ccc4c(c3)OCO4)c(-c3ccsc3)oc(=O)c2cc1OC`: the Potency result is “inactive”.

With `O=c1oc2ccccc2c(CNc2ccccc2)c1[N+](=O)[O-]`, the Potency entry is “inactive”.

Consider `COc1cccc(Cn2cc(/C=N/NC(=O)c3cc(O)cc(O)c3)c3ccccc32)c1`, for which the Potency is 7.94 µM (active).

As to `CC1=CC2=NC(=O)CC(C)(C(=O)N(CC(=O)NC(C)(C)C)Cc3ccccc3)N2C=C1` (configuration not stated), the Potency entry was “inactive”.

In the case of `Cn1nnnc1SCC(=O)Nc1cccc(S(=O)(=O)N2CCCCC2)c1`, the Potency result was “inactive”.

Turning to `NS(=O)(=O)c1ccc(CNC(=O)c2cccc(S(=O)(=O)N3CCc4ccccc43)c2)cc1`, the Potency is 14.1 µM (active).

Consider `CC(C)C(=O)Nc1nnc(Sc2ccc(N(C)C)cc2)s1`, for which the Potency entry is “inactive”.

As to `CCN(CC)S(=O)(=O)c1ccc(CNC(=O)CN2C(=O)NC3(CCc4ccccc43)C2=O)cc1` (configuration not stated), the Potency entry was “inactive”.

On to `CN(C)/C=N/c1cc(=O)n(C)c(=O)n1CC1CC1`, for which the Potency entry is “inactive”.

On to `Cc1cc(C(=O)COC(=O)C2CC2)c(C)n1-c1ccc(F)cc1`, for which the activity change, negative = inhibition is -17.5% [at 11.4 µM] (inactive).

As for `O=C(Cc1ccccc1)NCC1OCCc2ccccc21` (configuration not stated), the Potency result was “inactive”.

For `CCCCCn1c(SCCC(C)C)nc2c1c(=O)[nH]c(=O)n2C`, the Potency entry was “inactive”.

Turning to `CCOC(=O)N1CCN(C(=O)CSc2nnc(-c3c[nH]c4ccccc34)n2CCOC)CC1`, the Potency result is “inactive”.

On to `Cc1ccc(N2C(=O)C(CC(=O)Nc3cccc(F)c3)N(CCc3ccncc3)C2=O)cc1` (configuration not stated), for which the Potency result was “inactive”.

`Cn1c(O)c(C=Nc2ccc3c(c2)CCC3)c(=O)n(C)c1=O`: the Potency entry is “inactive”.

As to `CCCOC(=O)c1[nH]c2c(c1C)C(=O)CC(c1cccs1)C2` (configuration not stated), the Potency entry was “inactive”.

On to `Cc1cc2ccccn2c1C(C[N+](=O)[O-])c1c(F)cccc1Cl` (configuration not stated), for which the Potency entry is “inactive”.

For `Cc1ccc(C(=O)NNC(=O)CSc2nnc3ccccn23)cc1`, the Potency entry is “inactive”.

Take `Cc1csc(=O)n1CC(=O)Nc1ccc(S(C)(=O)=O)cc1`: the Potency result is “inactive”.

Regarding `CN(C)S(=O)(=O)c1ccc(NC(=O)COC(=O)c2n[nH]c3ccccc23)cc1`, the Potency entry was “inactive”.

For `O=C(/C=C/c1ccccc1)Oc1coc(CSc2ncccn2)cc1=O`, the Potency entry was “inactive”.

For `Cc1cc(C)c(-c2csc(NC(=O)CCCc3nc4ccccc4c(=O)[nH]3)n2)c(C)c1`, the Potency is 35.5 µM (active).

Turning to `CSc1ccc(CCNC(=O)CS(=O)(=O)Cc2nc(-c3ccccc3F)oc2C)cc1`, the Potency result was “inactive”.

Take `CC1CCCN(Cc2nc3c(c(=O)n(C)c(=O)n3C)n2CC(=O)c2ccccc2)C1` (configuration not stated): the Potency entry was “inactive”.

For `O=C(COC(=O)c1ccccc1Cl)NC1CCCCCCC1`, the Potency result is “inactive”.

For the compound `Cc1oc2nc(SCC(=O)Nc3ccc(S(N)(=O)=O)cc3)nc(NC(=O)c3ccccc3)c2c1C`, the Potency entry was “inactive”.

For the compound `COc1cccc(N(CC(=O)NCc2ccccc2)C(=O)CCC(=O)Nc2nccs2)c1`, the Potency entry was “inactive”.

In the case of `O=C(CSC(=S)N1CCOCC1)c1cc(Br)cc(Br)c1O`, the Potency was 20 µM (active).

`O=C(NCCc1csc(-c2ccccc2)n1)c1ccccc1F`: the Potency result is “inactive”.

In the case of `CC(NC(=S)Nc1ccccc1)C(c1cccs1)N1CCOCC1` (configuration not stated), the Potency entry was “inactive”.

For `Cn1nccc1/C=N\NC(=O)c1ccc(Cl)cc1`, the Potency entry is “inactive”.

`CCNC(=O)NC(=O)C(C)OC(=O)C1CCN(S(=O)(=O)c2ccccc2F)CC1` (configuration not stated): the Potency result is “inactive”.

In the case of `O=C(NCC(c1ccco1)N1CCc2ccccc2C1)c1ccccc1Cl` (configuration not stated), the Potency entry is “inactive”.

On to `O=C(Cc1cccs1)Nc1nnc(SCc2ccc(F)cc2)s1`, for which the Potency result was “inactive”.

For the compound `C/C(CC(C)C)=N\Oc1nc(C)cc(C)n1`, the Potency result was “inactive”.

For the compound `CCOc1c2ccc(C(=O)NCc3ccc(OC(F)(F)F)cc3)cc2nn1C`, the Potency result was “inactive”.

For `CCCc1noc2c1/C(=N\O)CCC2`, the Potency result is “inactive”.

As to `COc1ccc(NC(=O)C(=O)NCC(c2ccco2)N2CCc3ccccc3C2)cc1` (configuration not stated), the Potency was 28.2 µM (active).

As for `O=C(CCc1ccccc1Cl)Nc1ccc(S(=O)(=O)Nc2nccs2)cc1`, the Potency result is “inactive”.

In the case of `Cc1nc(N2CCCC2C(=O)O)c2oc3ccccc3c2n1` (configuration not stated), the Potency result is “inactive”.

`Cc1cccc(C)c1NC(=O)CS(=O)CC(=O)N1CCN(c2ccccc2)CC1` (configuration not stated): the Potency result was “inactive”.

In the case of `CC/C(C)=N/Nc1nc2sc3c(c2c(=O)[nH]1)CC(C)(C)OC3`, the Potency was 1.12 µM (active).

`CCn1c(SCC(=O)Nc2ccc(OC)c(OC)c2)nnc1-c1c[nH]c2ccccc12`: the Potency is 0.631 µM (active).

For `COc1ccc(CSc2nnnn2-c2ccc(O)cc2)cc1F`, the Potency is 22.4 µM (active).

On to `CC(C)C(=O)N1CC(=O)Nc2ccc(F)cc2C1c1ccc(F)cc1` (configuration not stated), for which the Potency result is “inactive”.

Take `CC(C)(C)C(=O)N(Cc1ccccc1)c1ccccn1`: the Potency result is “inactive”.

Turning to `O=S(=O)(NCc1ccco1)c1cnc(Cl)c(Cl)c1`, the Potency result was “inactive”.

As for `Cc1cc(NC(=O)CS(=O)(=O)c2cn(C)c3ccccc23)no1`, the Potency is 10 µM (active).

With `Cc1ccc(Cc2cnc(N)s2)o1`, the Potency result was “inactive”.

On to `CCOC(=O)N1CCN(Cc2oc(CO)cc(=O)c2O)CC1`, for which the Potency result is “inactive”.

Consider `Cc1cccc(C(=O)OCC(=O)Nc2sc3c(c2C#N)CCC3)c1`, for which the Potency result is “inactive”.

`CC1=C[C@H]2Cc3cc(C)cc(C)c3S(=O)(=O)[C@@H]2C=C1`: the Potency entry is “inactive”.

As for `Cn1c2cc(B(O)O)sc2c2cnn(Cc3ccccc3F)c(=O)c21`, the Potency is 2.82 µM (active).

In the case of `O=C1CSC(=S)N1/N=C/c1ccc(O)c([N+](=O)[O-])c1`, the Potency result is “inactive”.

In the case of `Cc1ccc(-n2c(C)cc(/C=C(\C#N)C(=O)NCC3CCCO3)c2C)cc1` (configuration not stated), the Potency entry is “inactive”.

As for `N#Cc1c(NC(=O)CCCl)sc2c1CCCCC2`, the Potency entry is “inactive”.
